ELG1 genotoxic = inducers of genotoxicity in HEK293T ELG1-luciferase cells; Potency, µM (top dose mostly 46 µM), inactives show top-dose activity change, positive = activation, actives largely listed as activators; HEK293T ELG1-luciferase reporter, luminescence, 16 h; AID 504466; 330,000 tested, 1.3% active; also: % of control where 0% means no effect; nearly all actives have a fitted effect of over 60% in size
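ELG1-luciferase HEK293T cells, 2,000/well; compound pinned in; 16 hr, 37 °C, 5% CO2; ONE-Glo, 30 min RT; luminescence on CCD imager.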
SMN2 splice enh = enhancers of SMN2 splice variant expression | HEK293 SMN2-luciferase splicing reporter, luminescence, 30-36 h | Potency, µM (top dose mostly 46.1 µM), for inactives: at the top dose activity change, positive = activation, actives largely listed as activators | 210,000 tested, 2.8% active; also: % of control where 0% means no effect; nearly all actives have a fitted effect of over 55% in size
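HEK293 cells carry an SMN2 […]–luciferase reporter in which exon 7 inclusion puts luciferase in frame. Cells were plated 10-12 h before compound addition, then incubated 30-36 h at 37C. ONE-Glo luminescence was read; sodium butyrate at 4.5 mM final served as control.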
FLuc modulator = counter-screen for miR-21 project: firefly luciferase inhibitors or activators. P08659. 360,000 tested, 6.9% active. purified FLuc, Km substrates, luminescence inhibition. Potency, µM (series often up to 57.5 µM), without a hit: at the top dose activity change, negative = inhibition, hits mostly inhibitors;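 also: plate controls were vehicle for no effect and reference inhibitor for full effect; nearly all actives have a fitted effect of over 55% in size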
Target sequence (P08659 whole entry, looked up): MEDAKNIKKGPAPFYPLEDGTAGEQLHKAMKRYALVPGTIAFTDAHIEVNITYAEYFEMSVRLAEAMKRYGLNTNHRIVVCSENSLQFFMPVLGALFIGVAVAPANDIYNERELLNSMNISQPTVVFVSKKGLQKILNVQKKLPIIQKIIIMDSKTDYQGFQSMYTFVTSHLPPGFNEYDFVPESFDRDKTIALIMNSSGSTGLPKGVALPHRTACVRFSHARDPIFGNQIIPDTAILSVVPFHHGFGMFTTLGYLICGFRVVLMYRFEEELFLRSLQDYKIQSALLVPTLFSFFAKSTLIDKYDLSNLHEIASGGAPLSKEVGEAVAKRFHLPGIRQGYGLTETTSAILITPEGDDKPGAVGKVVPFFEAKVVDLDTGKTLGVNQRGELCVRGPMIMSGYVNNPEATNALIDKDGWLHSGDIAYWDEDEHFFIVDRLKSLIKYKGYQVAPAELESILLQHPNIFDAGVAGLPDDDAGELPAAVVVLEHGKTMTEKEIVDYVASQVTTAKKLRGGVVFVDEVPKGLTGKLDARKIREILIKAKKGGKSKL
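Purified P. pyralis luciferase, 10 nM final, with Km-level 10 uM D-luciferin and 10 uM ATP in 50 mM Tris acetate pH 7.5, 10 mM Mg acetate, 0.01% Tween-20, 0.05% BSA; 6-point qHTS titration about 60 µM downward; luminescence read.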
NPC1 prom act = activates the NPC1 promoter; Huh7 NPC1 promoter luciferase reporter, 24 h; Potency, µM (doses to about 9.22 µM), for inactives: at the top dose activation, most hits filed as activators; 320,000 tested, 2.4% active; also: % of control where 0% means no effect; nearly all actives have a fitted effect of over 60% in size
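Huh7 cells stably carrying NPC1 promoter–luciferase, plated in Opti-MEM with 10% FBS for 2 h, were exposed to compound in DMSO for 24 h at 37 °C; luciferase reagent was added for 10 min and luminescence read.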
Rab9 prom act = activates the Rab9 promoter | Huh7 Rab9 promoter-luciferase reporter, luminescence, 24 h | Potency, µM (highest dose often 9.22 µM), inactives show at the top dose activation, negative = inhibition, hits mostly activators | 320,000 tested, 2.8% active | AID 485297; also: % of control where 0% means no effect; nearly all actives have a fitted effect of over 60% in size
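Huh7 cells stably carrying a Rab9 promoter-luciferase reporter, 1500 cells per well in OP-MEM I with 10% FBS, treated with compound 24 hours at 37C. Luciferase activity read by luminescence after 10 minutes with Amplite reagent.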
ELG1 DNA repair = blocks ELG1-dependent DNA repair in HEK293T cells. HEK293T ELG1-luciferase reporter, luminescence, 16 h; DNA damage induced by 5-fluorouridine. Potency, µM (highest dose often 46.1 µM), for the others: at the highest dose activity change, negative = inhibition, actives largely listed as inhibitors. 330,000 tested, 2.3% active. AID 504467; also: % is scaled to controls: 0 for no effect and ±100 for the full control effect; nearly all actives have a fitted effect of over 55% in size
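HEK293T cells expressing luciferase-tagged ELG1 (2,000/well) received 5-Fluorouridine plus compound or DMSO for 16 hr at 37 °C. Luciferase was read by ONE-Glo luminescence after 30 min at room temperature.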
Active calls of the source: *; ? = inconclusive; / = not tested or not shown; [ ] = dose if it differs, or a comment. An excerpt weighted towards active compounds, which were near 9.4% of everything screened. Calls follow the shape of the dose curve; as a rule, active = well fitted curve in the direction sought with a large enough effect; inconclusive = small, poorly fitted or top-dose-only effect, or another doubt; inactive = no such curve, though single readings can be large; an effect the other way counts as inactive or inconclusive. Potency is read from the fitted curve at half-maximal effect.

SMILES	ELG1 genotoxic	SMN2 splice enh	FLuc modulator	NPC1 prom act	Rab9 prom act	ELG1 DNA repair
Cc1ccc(Cc2c(C)c(C#N)c3[nH]c4ccccc4n3c2=O)cc1	-10%	/	-4%	0%	-9%	18µM*
CCOC(=O)c1cccc(NC(=O)c2cc3c(=O)n(C)c4ccccc4c3n2C)c1	/	10%	1%	/	/	/
Cc1nc(NC(=O)Nc2ccc(Cl)cc2)sc1C	10%	?	?	12%	3.2µM*	?
Cc1cc(C)c(NC(=O)Cc2ccc(-n3c(C)nc4cccnc43)cc2)c(C)c1	/	/	-7%	/	/	/
CCCC(O)c1nc2ccccc2n1CCCOc1ccc(Cl)cc1 (stereo not given)	/	/	0%	/	/	/
C[C@H](CN(C)C)C(=O)c1ccccc1C(=O)O	/	-12%[9.22 µM]	/	/	/	/
COc1ccc(OCC(=O)Nc2cc(OC)cc(OC)c2)cc1	-3%	7%	-23%	5%	2%	-22%
CN1CCN(/C=N/c2sc3c(c2C#N)CCCCC3)CC1	?	16µM*	12µM*	2.5µM*	2.2µM*	?
Cc1ccc(NC(=O)c2noc3c2CCCCC3)cc1C	?	7.9µM*	1.1µM*	0.4µM*	0.63µM*	?
COc1cccc([C@@H]2Oc3ccc(Br)cc3C(=O)[C@H]2OC(=O)Nc2ccc(C)c(Br)c2)c1	/	-4%	/	/	/	/
COc1cccc(NC(=O)CC(C)S(=O)(=O)c2ccc3c(c2)NC(=O)CO3)c1 (stereo not given)	/	/	-6%	/	/	/
C/C(=N\NC(=O)C(c1ccccc1)c1ccccc1)c1ccccn1	?	-89%	1%	-15%	-21%	-24%
O=c1ccnc(S/C=C/c2ccccc2)[nH]1	13%	16%	19µM*	?	16%	?
Cc1[nH]c2ccccc2c1N=Nc1cccc(C(=O)O)c1	19%	13µM*	11µM*	3.2µM*	2.2µM*	?
COc1ccc(Cc2noc(CN3CCN(Cc4cccc(Cl)c4)CC3)n2)cc1OC	-8%	/	-1%	0%	-4%	23µM*
CCC1CCCCN1C(=O)CCS(=O)(=O)c1cc2c(cc1C)NC(=O)CO2 (stereo not given)	/	/	-3%	/	/	/
Cc1occc1C(=O)NNC(=O)Nc1ccc(F)cc1F	0%	/	1%	-1%	-4%	-3%
COc1ccc(-c2noc(CCC(=O)Nc3ccc4c(c3)OCCO4)n2)cc1	15%	-18%	17µM*	0%	1%	-4%
COc1cccc(/C=N/NC(=O)c2nc(-c3ccccc3)cc(-c3ccccc3)n2)c1	-9%	-18%	2.4µM*	-2%	3%	7.3µM*
CCOC(=O)c1cn2c(C)cccc2n1	7%	21%	1%	-2%	4%	3%
CCSc1ncc(Cl)c(C(=O)Nc2nc3ccc(OC)cc3s2)n1	/	-4%	-7%	/	/	/
COc1cccc(CNC(=O)C2CCCN(c3nn4cc(-c5ccc(C)cc5)nc4s3)C2)c1 (stereo not given)	/	/	7.6µM*	/	/	/
CC(CC(=O)Nc1ccc(Cl)c(S(=O)(=O)N2CCOCC2)c1)c1ccccc1 (stereo not given)	-4%	/	9%	-23%	-36%	8.2µM*
CC1CCN(S(=O)(=O)c2ccc3c(c2)C(=NO)c2cc(S(=O)(=O)N4CCC(C)CC4)ccc2-3)CC1	-11%	-98%	1%	-51%	-37%	5.2µM*
CC(=O)Nc1cccc(NC(=O)c2cccc3cccnc23)c1	-4%	/	13µM*	-1%	23%	?
SMILES	ELG1 genotoxic	SMN2 splice enh	FLuc modulator	NPC1 prom act	Rab9 prom act	ELG1 DNA repair
O=C(COC(=O)C1CC1)c1c[nH]c2ccccc12	?	?	12µM*	?	?	?
Fc1ccc(CSc2nc3ccccc3[nH]2)cc1	?	11µM*	4.8µM*	2.8µM*	1.4µM*	?
CCSc1nnnn1-c1ccccc1	-1%	-5%	-3%	1%	11%	13%
CCOc1ccc(N(CC)S(=O)(=O)c2cc(Br)cc3c2N(C(C)=O)C(C)C3)cc1 (stereo not given)	/	-64%	-14%	/	/	/
COc1ccccc1OCc1cc(C(=O)N(C)CCC2CCCCO2)no1 (stereo not given)	10µM*	/	12µM*	2.5µM*	1.6µM*	?
Cc1ccc(-n2nc(C)c3c(C(=O)Nc4ccc(C)cc4Cl)cc(C)nc32)cc1	/	/	-6%	/	/	/
Cc1csc(NC(=O)Cc2ccc(F)cc2)n1	?	/	?	?	3.5µM*	?
CC(=O)Oc1ccc(-c2csc(Nc3cccc(C)n3)n2)cc1	13µM*	/	3.4µM*	2.2µM*	?	?
CCc1ccc(NCc2cc3cc4c(cc3n(CC(=O)Nc3ccccc3Cl)c2=O)OCO4)cc1	/	/	-12%	/	/	/
N=C(N)C(N=Nc1ccccc1)C(=N)N (stereo not given)	/	-20%[9.22 µM]	/	/	/	/
O=C(CSc1nc2ccccc2s1)c1sc2sc3ccccc3[n+]2c1O	/	5%[9.22 µM]	/	/	/	/
CC(=O)c1sc(N/N=C/c2cccc(O)c2)nc1C	?	/	9.5µM*	10%	?	?
CCN(CC)c1nc(OCCNC(=O)Nc2ccccc2)nc(N(CC)CC)n1	-19%	-18%	0%	-1%	-8%	18µM*
CC(C)OC(=O)c1ccc(COC(=O)c2cnccn2)cc1	2%	-8%	7.6µM*	1%	0%	-15%
CC(=O)c1cccc(NC(=S)NC(=O)c2cncc(Br)c2)c1	10%	/	?	2.5µM*	?	?
CC1(C)Cc2c(sc3c2c(=N)n(Cc2ccco2)c(=O)n3Cc2ccc(F)cc2)CO1	2%	-9%	1%	0%	0%	18µM*
Cc1cc(C)c2cc(C(=O)Nc3ccccc3)[nH]c2c1	?	/	?	4.5µM*	3.2µM*	0%
Cc1ccc(N2CC(NC(=O)C3CCCCC3)CC2=O)cc1C (stereo not given)	/	/	5%	/	/	/
COc1ccccc1NC(=O)CN(Cc1ccco1)C(=O)c1cncc(Br)c1	-4%	/	0%	0%	10%	-12%
Cc1cc(=O)oc2cc(NC(=O)C(C)Oc3ccc(F)cc3)ccc12 (stereo not given)	8%	/	1%	-1%	-2%	-4%
COc1ccc(NC(=O)/C=C/c2ccccc2)cn1	?	10%[1.84 µM]	8.5µM*	3.5µM*	2.5µM*	?
CCOc1ccccc1CNC(=O)CC(C)n1ccc(C)n1 (stereo not given)	/	/	2%	/	/	/
O=C(COC(=O)c1cccs1)NC1CCCC1	7%	/	?	-3%	-4%	-2%
COc1ccc(-c2nnc(SCC(=O)Nc3sc4c(c3C#N)CCCC4)n2-c2ccccc2)cc1	10%	-19%	2%	-1%	-3%	-10%
Cc1ccc(N=Nc2ccc(O)c3ncccc23)cc1	?	-91%	3%	13%	-2%	?
